# Screens (PubChem BioAssay)
# HCV inhibitor – blocks hepatitis C virus | hit rate 3.4% among 340,000 | Huh7.5.1 HCVcc-Cre infection, luciferase reporter, 44 h | AID 651820 | Potency, µM (series often up to 41.8 µM), for the others: top-dose activity change, negative = inhibition, actives largely listed as inhibitors; note: potency is the fitted concentration of half-maximal effect
#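 Compounds are dispensed onto cells plated 4 h earlier at 1,000 per well, with HCVcc-Cre virus (about 0.5 moi) added next. Following 44 h of culture, luminescent signal is measured for 15 sec after 15 min with substrate at room temperature.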
# Pf growth 48h – P. falciparum growth inhibition at 48 hours (one generation); P. falciparum luciferase growth in erythrocytes, 48 h; Potency, µM (series often up to 28.7 µM), inactives show at the highest dose activity change, negative = inhibition, usual class: inhibitors; hit rate 5.9% among 310,000; note: potency is the fitted concentration of half-maximal effect
#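 Luminescence readout; reporter = integrated firefly luciferase in P. falciparum. RBC culture at 2% hematocrit, 0.1% parasitemia final, 37 C/5% CO2; decreased signal taken as growth inhibition.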
# Pf growth 96h – P. falciparum growth inhibition at 96 hour, primary screen for plastid delayed-death inhibitors | P. falciparum luciferase reporter growth, 96 h | hit rate 6.9% among 320,000 | Potency, µM (top dose mostly 28.7 µM), without a hit: top-dose activity change, negative = inhibition, most hits filed as inhibitors | AID 504834; note: potency is the fitted concentration of half-maximal effect
#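 Two-generation exposure (96 h) targets delayed-death phenotype. Reporter parasites carrying integrated firefly luciferase, in red cells at 2% hematocrit and 0.05% parasitemia final, kept at 37 C, 5% CO2; luminescence loss indicates inhibition.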
# Marburg entry inh – inhibitors of Marburg virus binding or cell entry; Marburg virus pseudotyped entry inhibition, cell reporter; Potency, µM (series often up to 37.8 µM), for the others: at the highest dose activity change, negative = inhibition, usual class: inhibitors; hit rate 1.8% among 300,000; AID 540276; calls by dose curve; tested in HEK293 cells; note: potency is the fitted concentration of half-maximal effect
# HCMV antiviral – inhibitors of human cytomegalovirus; HFF cells, HCMV-luciferase reporter, 72 h; stronger effect = lower value; activity change, negative = inhibition, % at 57.5 µM; hit rate 4.5% among 410,000; in the data active = activity change below about -60%; inconclusive = no clear call, values can overlap the other calls; inactive = above about -39%
#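 Luciferase read-out from HCMV-luciferase-infected HFFs (MOI 1 PFU/cell) 72 h post infection at 37C; compounds added after 16 h cell attachment; activity normalized between buffer-only basal and Salinomycin (10uM) inhibitor controls.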
# Lassa entry inh – Lassa virus entry inhibition. Lassa virus pseudotype entry inhibition, cell reporter. Potency, µM (titrated, usually from 37.9 µM), without a hit: top-dose activity change, negative = inhibition, usual class: inhibitors. hit rate 1.2% among 300,000. AID 540256; calls by dose curve; tested in HEK293 cells; note: potency is the fitted concentration of half-maximal effect; nearly all actives have a fitted effect of over 50% in size
# * marks the source's active call; other numbers are inactive results; ? = inconclusive; nt = no result shown; ! = not confirmed by another sample; [ ] = another dose, or the depositor's remark. Compounds with a hit are over-represented: about 14% of the library has one in this group of screens. Unless noted, calls come from the whole dose curve; as a rule, active = well fitted inhibition curve with a large enough effect; inconclusive = small, poorly fitted or top-dose-only effect, or another doubt; inactive = no such curve, though single readings can be large or run the other way. % is set by controls: 0 for no effect and ±100 for the full control effect.
SMILES,HCV inhibitor,Pf growth 48h,Pf growth 96h,Marburg entry inh,HCMV antiviral,Lassa entry inh
CCC1=Nc2cc(C(=O)NCc3ccccc3OC)ccc2Sc2ccc(Cl)cc21,nt,nt,nt,nt,-12.3,0.3%[46.1 µM]
CNc1ncnc2c1ncn2[C@H]1CN(Cc2cccc3ccccc23)C[C@@H](CO)O1,nt,nt,nt,nt,37.8,nt
Cc1cccc(N(Cc2ccccc2)C(=O)C2CCN(C(=O)c3ccccc3C)CC2)c1,?,11.7µM*,10.4µM*,-40.4%,43.5,-29.2%
COc1ccc(/C=C/C(=O)c2ccc[nH]2)cc1OC,-4.8%,nt,17.9%,?,-29.3,?
CSc1nc2nccc(-c3ccc(-c4ccccc4)cc3)n2n1,-14.0%,nt,10.4µM*,-19.0%,-21.2,?
CCOC(=O)[C@]12Cc3ccccc3[C@H]1N(Cc1ccccc1)C(=O)c1cc(OC)ccc12,nt,nt,nt,nt,12.4,nt
Cc1noc(-c2ccccc2)c1-c1ccccc1[N+](=O)[O-],nt,nt,nt,nt,-100.5*,nt
COc1cc(/C=C2/C(=O)N(C)C(=S)N2C)ccc1OCc1cccc(F)c1,?,-1.2%,3.29µM*,6.6%[46.1 µM],-67.6*,-6.9%[46.1 µM]
O=C(c1cncc(Br)c1)N1CCN(S(=O)(=O)c2ccc(Cl)cc2)CC1,-1.8%,-8.9%,-4.6%,1.2%[46.1 µM],-33.7,-9.9%[46.1 µM]
CCOc1nc(-c2ccccc2)ccc1-c1noc(-c2ccco2)n1,10µM*,?,15.8%,?,?,-8.9%
COc1cc(NC(=O)C(C)Oc2ccccc2)c(OC)cc1NC(=O)c1ccccc1 (stereo not drawn),?,10.4µM*,?,?,nt,-18.1%
CCOc1ccccc1C(=O)Nc1nnc(C(C)C)s1,12.6µM*,nt,1.1%,nt,61.8,nt
CCOc1ccc(-c2[nH]ncc2-c2ccccc2)c(O)c1,5.9%,?,7.38µM*,nt,?,nt
COc1cc(C2NC(=O)NC(c3ccccc3)=C2C(C)=O)c(Br)c(Br)c1O (stereo not drawn),10.1%,1.31µM*,0.738µM*,nt,9.7,nt
Cc1ccc(S(=O)(=O)c2nc(S(=O)(=O)c3ccccc3)sc2N2CCN(CCO)CC2)cc1,-8.1%,?,-28.2%,nt,-97.9*,nt
Clc1ccc(CNc2ccc(N3CCN(Cc4ccccc4)CC3)cc2)cc1,10µM*,-3.2%,9.28µM*,?,-36.3,?
CC(C)(C)C1CCc2onc(C(=O)Nc3sc4c(c3C#N)CCCC4)c2C1 (stereo not drawn),nt,nt,nt,-10.9%[46.1 µM],3.7,-0.2%[46.1 µM]
CCN(CC)C(=O)CC(c1ccc2c(c1)OCO2)c1c(O)cc(OC)cc1OC (stereo not drawn),-19.6%[8.37 µM],?,-11.4%,nt,7.3,nt
Cc1cc(NC(=O)CSCC(=O)N(c2ccc(F)cc2)C(C(=O)NC2CCCCC2)c2ccc(O)c(O)c2)no1 (stereo not drawn),-5.0%,?,14.7µM*,2.2%,-7.5,?
CC(=O)Nc1ccc(S(=O)(=O)NCCSCc2ccc(Cl)cc2Cl)cc1,?,2.4%,?,?,-67.3*,?
COC(=O)c1ccc(NCc2c(O)ccc(O)c2Br)cc1Cl,11.2µM*,nt,nt,?,-28.0,-16.5%
O=C(OCc1cn([C@@H]2C[C@H](c3ccc(Cl)cc3)N(C(=O)c3cccs3)C[C@H]2O)nn1)c1ccccc1,nt,nt,nt,nt,29.6,nt
Cc1ccccc1-c1nc(CN2CCC(C(=O)NCCCN3CCCC(C)C3)CC2)c(C)o1 (stereo not drawn),5.01µM*,?,9.3%,?,-63.4*,?
Cc1oc2c(CN3CCCC3)c(O)ccc2c(=O)c1-c1ccc(Br)cc1,-8.2%,9.28µM*,?,3.2%,-4.0,-15.8%
CCn1c(=O)cc(OCC(=O)Nc2ccccc2Cl)c2ccccc21,nt,nt,nt,nt,17.0,4.1%[46.1 µM]
SMILES,HCV inhibitor,Pf growth 48h,Pf growth 96h,Marburg entry inh,HCMV antiviral,Lassa entry inh
Cc1ccc(N(Cc2ccccc2)C(=O)c2cccc(S(=O)(=O)N3CC(C)OC(C)C3)c2)cc1 (stereo not drawn),?,10.4µM*,?,?,?,?
[O-][n+]1c2c(nn1-c1ccccc1)/C(=N/O)CCC2,11.7%,10.0%,?,12.3%,?,-1.8%
COc1cccc(-c2csc(N3CCN(C(=S)Nc4cccc(C)c4)CC3)n2)c1,?,?,?,nt,-67.1*,nt
CCOC(=O)/C(C#N)=C\c1ccc(OCC(=O)Nc2ccc(C)cc2C)c(OC)c1,-2.4%,38.5%,2.62µM*,-0.8%,8.7,-5.6%
Cc1ccc(NC(=O)c2c3c(nc4ccccc24)CCC3)cc1,-8.1%,?,-0.4%,-10.8%[46.1 µM],18.4,-3.9%
O=C(CCN1CCN(c2ccc(Cl)cc2)CC1)Nc1ccccc1F,-2.1%,58.5%,2.94µM*,3.3%[46.1 µM],-5.6,-14.1%
O=C(CN1CCN(c2cccc(C(F)(F)F)c2)CC1)NCc1ccccc1,8.3%,5.7%,-4.1%,3.1%,6.5,8.91µM*
COc1ccc(CCNC(=O)c2cc(CC(C)C)on2)cc1OC,-20.6%,nt,7.38µM*,nt,-4.7,nt
CCOC(=O)c1oc2c(c1C)-c1nn(Cc3ccc(Cl)cc3)cc1CC2,nt,nt,nt,-21.1%[46.1 µM],-30.0,-18.7%[46.1 µM]
CC(=O)N1CCc2c(sc(NC(=O)c3ccc([N+](=O)[O-])o3)c2C#N)C1,-8.5%,52.7%,?,nt,-98.4*,nt
Cc1nn(Cc2ccccc2Cl)c(Cl)c1C(=O)OCC(=O)NC(=O)NC1CCCCC1,3.9%,7.1%,-5.9%,1.8%,4.3,-1.1%
COc1ccc(N/C(N)=N/c2nc(C)cc(C)n2)cc1,nt,nt,nt,nt,-32.7,nt
Cc1ccc(C)c(NC2=C(c3ccc(C(F)(F)F)cc3)C(=O)c3ccccc32)c1,nt,nt,nt,-21.5%[46.1 µM],-8.9,12.2%[46.1 µM]
CC1=C(C)C(=O)C(CCCCC#CCCCC#CCO)=C(C)C1=O,0.6%[8.37 µM],13.1µM*,9.28µM*,?,nt,20.6µM*
COc1ccc(NC(=O)CSc2nccn2-c2ccccc2)cc1,1.9%,14.7%,2.5%,25.6%[46.1 µM],6.3,-0.7%
CC1(C)CC2CC(C)(CN2S(=O)(=O)c2ccccc2[N+](=O)[O-])C1 (stereo not drawn),?,nt,nt,nt,-26.6,nt
CCOC(=O)c1c(-c2ccccc2)n(C)c2ccc(O)cc12,?,nt,?,?,-12.1,?
O=C1CC(=C2c3ccccc3-c3ccccc32)C(=O)N1CCCCN1CCN(c2ccccc2)CC1,?,4.15µM*,6.57µM*,?,nt,1.7%
Cn1cc(CN(C(=O)Nc2ccc(Cl)c(Cl)c2)C2CCCCC2)c2ccccc21,nt,nt,nt,-2.7%[46.1 µM],28.0,0.2%[46.1 µM]
COc1nc(-c2ccc(C)cc2)ccc1-c1noc(-c2cccnc2)n1,4.0%,22.7%,11.7µM*,6.7%,-0.2,7.6%
O=C(Nc1cccnc1Cl)c1cc2c(s1)-c1ccccc1OC2,?,44.4%,?,nt,-32.7,nt
